According to PubChem BioAssay (EPA / NIEHS):
Active and inactive are the calls of the source. The calls were made as follows: active = hit-call score of the fitted dose curve at least 0.9, where 1 is the maximum; inactive = score below 0.9.

How the values were obtained:
Conditions in all cases: mRNA level, 48 h; actives raise or lower the signal
[1] = read-out: 3-Hydroxy-3-Methylglutaryl-CoA Synthase 2 (HMGCS2), HMGCS2 (gene 3158); assay: LTEA_HepaRG_HMGCS2: Life Technologies and Expression Analysis (LTEA) Assay for 3-Hydroxy-3-Methylglutaryl-CoA Synthase 2 (HMGCS2) using HepaRG (AID 2283504)
Method in brief: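 HepaRG, plated 48 h then switched to serum-free induction media; cmpd 8-pt, max 100 uM, 1/2-log, 0.5% DMSO, n=2, 48 h. HMGCS2 mRNA by Fluidigm TaqMan qRT-PCR, ACTB/GAPDH/POLR2A norm; bidirectional fit vs DMSO.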

[2] = read-out: HGF (gene 3082); assay: LTEA_HepaRG_HGF: Life Technologies and Expression Analysis (LTEA) Assay for Hepatocyte Growth Facto (HGF) using HepaRG (AID 2283505)
Method in brief: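 Read-out is HGF transcript level by qRT-PCR, normalized to three housekeeping genes, fitted bidirectionally against 0.5% DMSO vehicle. Human HepaRG cells received test chemicals for 48 h at up to 100 uM.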

[3] = read-out: Insulin Like Growth Factor 1 (IGF1), IGF1 (gene 3479); assay: LTEA_HepaRG_IGF1: Life Technologies and Expression Analysis (LTEA) Assay for Insulin Like Growth Factor 1 (IGF1) using HepaRG (AID 2283506)
Method in brief: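 Expression measured by TaqMan qRT-PCR on a Fluidigm array, with three housekeeping genes for normalisation, after 48 h treatment of HepaRG cells. Top concentration 100 uM with half-log steps, 0.5% DMSO vehicle, bidirectional fit.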

[4] = read-out: Intercellular Adhesion Molecule 1 (ICAM1), ICAM1 (gene 3383); assay: LTEA_HepaRG_ICAM1: Life Technologies and Expression Analysis (LTEA) Assay for Intercellular Adhesion Molecule 1 (ICAM1) using HepaRG (AID 2283507)
Method in brief: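 Readout is qRT-PCR mRNA level, normalized to three housekeeping genes and fitted bidirectionally against 0.5% DMSO vehicle. Human HepaRG cultures received compound for 48 h, top concentration 100 uM with half-log dilutions.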

[5] = read-out: Insulin-like growth factor-binding protein 1 (IGFBP1), IGFBP1 (gene 3484); assay: LTEA_HepaRG_IGFBP1: Life Technologies and Expression Analysis (LTEA) Assay for Insulin-like growth factor-binding protein 1 (IGFBP1) using HepaRG (AID 2283508)
Method in brief: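 Thawed HepaRG cells are plated for 48 h, switched to serum-free induction medium, then dosed in duplicate for another 48 h (100 uM top, half-log steps). Lysates in RLT go to qRT-PCR, and gain or loss of signal is fitted relative to vehicle.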

[6] = read-out: Interleukin 6 (IL6), IL6 (gene 3569); assay: LTEA_HepaRG_IL6: Life Technologies and Expression Analysis (LTEA) Assay for Interleukin 6 (IL6) using HepaRG (AID 2283509)
Method in brief: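 Changes in IL6 mRNA, up or down relative to 0.5% DMSO controls, were derived from concentration-response curves in human HepaRG cells treated for 48 h at up to 100 uM, with ACTB, GAPDH and POLR2A as normalizers.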

[7] = read-out: Interleukin 6 Receptor (IL6R), IL6R (gene 3570); assay: LTEA_HepaRG_IL6R: Life Technologies and Expression Analysis (LTEA) Assay for Interleukin 6 Receptor (IL6R) using HepaRG (AID 2283510);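 as to AC50: differentiated human HepaRG liver cells in serum-free induction medium; TaqMan qRT-PCR signal normalized to ACTB GAPDH and POLR2A housekeeping genes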
Method in brief: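 IL6R transcript level by qRT-PCR after 48 h chemical exposure (8-point, half-log, max 100 uM, 0.5% DMSO vehicle) of HepaRG cells in serum-free induction medium. Normalized to three housekeeping genes; curves fitted in both directions relative to DMSO.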

[8] = read-out: Potassium channel subfamily K member 1 (KCNK1), KCNK1 (gene 3775); assay: LTEA_HepaRG_KCNK1: Life Technologies and Expression Analysis (LTEA) Assay for Potassium channel subfamily K member 1 (KCNK1) using HepaRG (AID 2283511)
Method in brief: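 Human HepaRG cultures receive test chemicals for 48 h in 0.5% DMSO, top concentration 100 uM with half-log dilutions. Induction or suppression of KCNK1 mRNA relative to DMSO is derived by bidirectional fitting of qRT-PCR data.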

[9] = read-out: Keratin 19 (KRT19), KRT19 (gene 3880); assay: LTEA_HepaRG_KRT19: Life Technologies and Expression Analysis (LTEA) Assay for Keratin 19 (KRT19) using HepaRG (AID 2283512)
Method in brief: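 KRT19 transcript levels, measured by Fluidigm qRT-PCR against three housekeeping genes, are fitted for gain or loss of signal relative to DMSO. Human HepaRG cells receive test chemicals (top 100 uM, half-log steps, 0.5% DMSO) for 48 hours.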

[10] = read-out: JUN Transcription Factor, JUN (gene 3725); assay: LTEA_HepaRG_JUN: Life Technologies and Expression Analysis (LTEA) Assay for JUN Transcription Factor using HepaRG (AID 2283513)
Method in brief: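 mRNA measured by TaqMan qRT-PCR after 48 h chemical exposure of HepaRG cultures; normalization to three housekeeping genes. Duplicate eight-point half-log curves from 100 uM in 0.5% DMSO; gain or loss fitted against DMSO baseline.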

Measured: AC50

O=C(c1ccccc1)C1CCCCC1
inactive: all assays above

CCOC(=O)C(C)Oc1ccc(Oc2cnc3cc(Cl)ccc3n2)cc1 (centres undefined)
active: [3] 1.06 µM
inactive: all other assays above

CCOC(=O)COc1cc(-n2ncc(C(F)(F)F)c(C)c2=O)c(F)cc1Cl
inactive: all assays above

CCN(CC)C(=O)c1cccc(C)c1
active: [3] 13.1 µM
inactive: all other assays above

Oc1ccc(C(c2ccc(O)cc2)C(Cl)(Cl)Cl)cc1
active: [1] 92.8 µM | [2] 83.7 µM | [4] 79.3 µM | [5] 88.5 µM | [6] 77.1 µM | [7] 87.8 µM | [9] 50 µM | [10] 91.7 µM
inactive: [3] | [8]

C[C@]12CC[C@@H]3c4ccc(O)cc4C[C@@H](CCCCCCCCCS(=O)CCCC(F)(F)C(F)(F)F)[C@H]3[C@@H]1CC[C@@H]2O (some centres undefined)
active: [1] 33.6 µM | [2] 0.0444 µM | [4] 0.0415 µM | [5] 22.3 µM | [6] 13.9 µM | [7] 24.3 µM | [8] 0.0883 µM | [10] 0.0859 µM
inactive: [3] | [9]

C#C[C@]1(O)CC[C@H]2[C@@H]3CCC4=CC(=O)CC[C@@H]4[C@H]3CC[C@@]21CC
active: [6] 0.0379 µM
not listed: [8]
inactive: all other assays above

COCCO
inactive: all assays above

CCCN(CCC)C(=O)SCC
inactive: all assays above

CCCCC(CC)COC(=O)c1ccccc1C(=O)O (centres undefined)
active: [3] 50.8 µM
inactive: all other assays above

CCSC(=O)N(CC(C)C)CC(C)C
inactive: all assays above

CCCN(CCC)c1c([N+](=O)[O-])cc(C(F)(F)F)c(N)c1[N+](=O)[O-]
active: [1] 33.3 µM | [3] 22.7 µM
inactive: all other assays above

CC(C)CCCCCCc1ccc(O)cc1
inactive: all assays above
